Reference: PubChem BioAssay AID1159580 (chemical genetic matrix, 2015)
The campaign covered roughly 5,500 compounds. About 2,000 (36%) were called active. Roughly 18% stayed inconclusive and do not appear here. Cut-off read from the data, not from the text of the source: active = normalized growth mostly below about 0.91 (no sharp cut-off); inconclusive = no clear call, values can overlap the other calls; inactive = mostly above about 0.92. The list shows a part of the results.

Assay: chemical genetic growth profiling, strain panel (AID 1159580);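 note: tested at 20 µM; growth read once vehicle control cultures reached saturation at 30 °C; 1 = growth at the plate median or of vehicle wells; lower values mean less growth of the strain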
Conditions: growth OD

Measured: normalized growth

COc1ccc(C2C(=O)c3ccccc3C2=O)cc1
inactive: S. cerevisiae deletion strains, locus YJR066W, strain TOR1, hits give low values 0.897 | S. cerevisiae deletion strains, locus YJR075W, strain HOC1, hits give low values 0.983 | S. cerevisiae deletion strains, locus YKL009W, strain mrt4, hits give low values 0.958 | S. cerevisiae deletion strains, locus YKL068W, hits give low values 0.987 | S. cerevisiae deletion strains, locus YKL085W, strain MDH1 (second series), hits give low values 0.983 | S. cerevisiae deletion strains, locus YKL085W, strain MDH1, hits give low values 0.983 | S. cerevisiae deletion strains, locus YKL160W, strain elf1, hits give low values 0.998 | S. cerevisiae deletion strains, locus YKR001C, strain vps1, hits give low values 1 | S. cerevisiae deletion strains, locus YKR026C, strain gcn3, hits give low values 0.96 | S. cerevisiae deletion strains, locus YKR091W, strain srl3, hits give low values 1.01 | S. cerevisiae deletion strains, locus YLL001W, strain dnm1, hits give low values 0.997 | S. cerevisiae deletion strains, locus YLL026W, hits give low values 0.966 | S. cerevisiae deletion strains, locus YLL041C, strain sdh2, hits give low values 0.982 | S. cerevisiae deletion strains, locus YLR027C, strain aat2, hits give low values 0.997 | S. cerevisiae deletion strains, locus YLR039C, strain RIC1, hits give low values 0.993 | S. cerevisiae deletion strains, locus YLR058C, strain SHM2, hits give low values 0.993 | S. cerevisiae deletion strains, locus YLR102C, strain apc9, hits give low values 0.989 | S. cerevisiae deletion strains, locus YLR221C, strain rsa3, hits give low values 1 | S. cerevisiae deletion strains, locus YLR258W, strain gsy2, hits give low values 1.01 | S. cerevisiae deletion strains, locus YLR262C, strain YPT6 (second series), hits give low values 0.987 | S. cerevisiae deletion strains, locus YLR262C, strain YPT6, hits give low values 1.01 | S. cerevisiae deletion strains, locus YLR268W, strain sec22, hits give low values 1.01 | S. cerevisiae deletion strains, locus YLR320W, strain mms22, hits give low values 1.02 | S. cerevisiae deletion strains, locus YLR330W, strain CHS5, hits give low values 1 | S. cerevisiae deletion strains, locus YLR342W, strain FKS1 (second series), hits give low values 1.02 | S. cerevisiae deletion strains, locus YLR342W, strain FKS1, hits give low values 1 | S. cerevisiae deletion strains, locus YLR357W, strain rsc2, hits give low values 1.09 | S. cerevisiae deletion strains, locus YLR370C, strain arc18, hits give low values 1 | S. cerevisiae deletion strains, locus YLR371W, strain rom2, hits give low values 1.01 | S. cerevisiae deletion strains, locus YLR384C, strain iki3, hits give low values 0.992 | S. cerevisiae deletion strains, locus YLR418C, strain cdc73, hits give low values 0.957 | S. cerevisiae deletion strains, locus YML016C, strain PPZ1, hits give low values 1.01 | S. cerevisiae deletion strains, locus YML032C, strain rad52, hits give low values 1.01 | S. cerevisiae deletion strains, locus YML120C, strain ndi1, hits give low values 0.992 | S. cerevisiae deletion strains, locus YML124C, strain tub3, hits give low values 0.994 | S. cerevisiae deletion strains, locus YMR058W, strain fet3, hits give low values 0.979 | S. cerevisiae deletion strains, locus YMR078C, strain ctf18, hits give low values 0.99 | S. cerevisiae deletion strains, locus YMR125W, strain sto1, hits give low values 0.994 | S. cerevisiae deletion strains, locus YMR129W, hits give low values 0.972 | S. cerevisiae deletion strains, locus YMR205C, strain PFK2, hits give low values 1.01 | S. cerevisiae deletion strains, locus YMR223W, strain ubp8, hits give low values 0.976 | S. cerevisiae deletion strains, locus YMR231W, strain pep5, hits give low values 1.02 | S. cerevisiae deletion strains, locus YMR307W, strain GAS1, hits give low values 1.04 | S. cerevisiae deletion strains, locus YNL067W, strain RPL9B, hits give low values 0.932 | S. cerevisiae deletion strains, locus YNL071W, strain lat1, hits give low values 0.986 | S. cerevisiae deletion strains, locus YNL128W, strain TEP1, hits give low values 0.977 | S. cerevisiae deletion strains, locus YNL153C, strain GIM3, hits give low values 0.997 | S. cerevisiae deletion strains, locus YNL183C, strain NPR1, hits give low values 0.882 | S. cerevisiae deletion strains, locus YNL209W, strain ssb2, hits give low values 0.992 | S. cerevisiae deletion strains, locus YNL233W, strain BNI4, hits give low values 1 | S. cerevisiae deletion strains, locus YNL248C, strain rpa49, hits give low values 1.05 | S. cerevisiae deletion strains, locus YNL250W, strain rad50, hits give low values 0.987 | S. cerevisiae deletion strains, locus YNL271C, strain bni1, hits give low values 0.983 | S. cerevisiae deletion strains, locus YNL298W, strain CLA4, hits give low values 0.976 | S. cerevisiae deletion strains, locus YNL307C, strain MCK1, hits give low values 1.01 | S. cerevisiae deletion strains, locus YNL322C, strain KRE1 (second series), hits give low values 0.961 | S. cerevisiae deletion strains, locus YNR049C, strain mso1, hits give low values 0.982 | S. cerevisiae deletion strains, locus YNR052C, strain pop2, hits give low values 0.987 | S. cerevisiae deletion strains, locus YOL012C, strain htz1 0.937 | S. cerevisiae deletion strains, locus YOL147C, strain pex11, hits give low values 0.992 | S. cerevisiae deletion strains, locus YOR001W, strain rrp6, hits give low values 1.02 | S. cerevisiae deletion strains, locus YOR061W, strain CKA2, hits give low values 0.999 | S. cerevisiae deletion strains, locus YOR069W, strain VPS5, hits give low values 0.997 | S. cerevisiae deletion strains, locus YOR070C, strain gyp1, hits give low values 1 | S. cerevisiae deletion strains, locus YOR080W, strain dia2, hits give low values 1.02 | S. cerevisiae deletion strains, locus YOR083W, strain WHI5, hits give low values 1.01 | S. cerevisiae deletion strains, locus YOR106W, strain vam3, hits give low values 1.04 | S. cerevisiae deletion strains, locus YOR136W, strain idh2, hits give low values 0.984 | S. cerevisiae deletion strains, locus YOR144C, strain elg1, hits give low values 0.997 | S. cerevisiae deletion strains, locus YOR184W, strain ser1, hits give low values 0.998 | S. cerevisiae deletion strains, locus YOR231W, strain MKK1, hits give low values 0.878 | S. cerevisiae deletion strains, locus YOR265W, strain rbl2, hits give low values 0.995 | S. cerevisiae deletion strains, locus YOR270C, strain vph1, hits give low values 1.07 | S. cerevisiae deletion strains, locus YOR290C, strain snf2, hits give low values 1 | S. cerevisiae deletion strains, locus YOR316C, strain cot1, hits give low values 0.983 | S. cerevisiae deletion strains, locus YPL051W, strain arl3, hits give low values 1.03 | S. cerevisiae deletion strains, locus YPL078C, strain atp4, hits give low values 1 | S. cerevisiae deletion strains, locus YPL106C, strain sse1, hits give low values 1.03 | S. cerevisiae deletion strains, locus YPL240C, strain hsp82, hits give low values 0.984 | S. cerevisiae deletion strains, locus YPR119W, strain clb2, hits give low values 0.998 | S. cerevisiae deletion strains, locus YPR141C, strain kar3, hits give low values 0.977 | S. cerevisiae deletion strains, locus YPR163C, strain tif3, hits give low values 0.995 | S. cerevisiae deletion strains, locus YPR167C, strain met16, hits give low values 0.998 | S. cerevisiae deletion strains, strain wtn01, hits give low values 0.991 | S. cerevisiae strains, strain wild type, hits give low values 1
active: S. cerevisiae deletion strains, locus YLR113W, strain HOG1, hits give low values 0.767 | S. cerevisiae deletion strains, locus YPL256C, strain CLN2, hits give low values 0.817
